Bioassay records from PubChem.
Rows were chosen to be rich in hits. Some 3.6% of all compounds tested hit in one or more screens of this group.
CF NFkB block – blocks PAF-induced NF-kB reporter in cystic fibrosis cells; KKLEB NF-kB-GFP reporter, GFP fluorescence overnight; inhibition, % at 5 µM; 360,000 tested, 0.86% active; AID 588850;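 active = at least 50% inhibition at 5 µM, scaled per plate between neutral and stimulator controls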;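 note: PAF is a Pseudomonas aeruginosa culture filtrate used as stimulus; plate controls were PAF-stimulated DMSO wells for no effect and unstimulated DMSO wells for full effect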
LGR2 inh – Drosophila LGR2 receptor signaling inhibition | 380,000 tested, 0.35% active | AID 720647 | HEK293 LGR2, CRE-luciferase, bursicon-stimulated, 4 h | inhibition, % at 9.99 µM;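 active = drop in luminescence signal, shown as inhibition above about 50% in the replicate tests, limit read from the data, passing the limit was not always enough; inconclusive = probably only some replicates passing the limit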;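 note: agonist challenge used bursicon conditioned medium at about half maximal strength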
Mdm2-MdmX inh – inhibitors of human Mdm2/MdmX interaction; SaOS-2 split-luciferase Mdm2/MdmX complementation, luminescence; inhibition, % at 8 µM; 330,000 tested, 3% active;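 active = inhibition of at least 50% at 8 µM in the primary screen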
Target sequence (O15151 whole entry, looked up): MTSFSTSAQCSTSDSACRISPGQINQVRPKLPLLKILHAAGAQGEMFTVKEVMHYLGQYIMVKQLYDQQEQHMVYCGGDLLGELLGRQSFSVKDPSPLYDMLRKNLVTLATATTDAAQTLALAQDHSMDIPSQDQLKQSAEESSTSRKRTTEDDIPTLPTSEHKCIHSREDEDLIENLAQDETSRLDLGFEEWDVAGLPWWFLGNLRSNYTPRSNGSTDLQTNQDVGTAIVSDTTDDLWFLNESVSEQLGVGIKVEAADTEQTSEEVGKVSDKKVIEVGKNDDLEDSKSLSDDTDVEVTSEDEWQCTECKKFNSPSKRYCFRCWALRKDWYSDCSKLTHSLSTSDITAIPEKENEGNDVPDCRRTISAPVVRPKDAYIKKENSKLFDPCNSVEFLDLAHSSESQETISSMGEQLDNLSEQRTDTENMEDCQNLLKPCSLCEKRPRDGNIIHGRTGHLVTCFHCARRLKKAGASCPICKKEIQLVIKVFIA
Target sequence (Q00987 whole entry, looked up): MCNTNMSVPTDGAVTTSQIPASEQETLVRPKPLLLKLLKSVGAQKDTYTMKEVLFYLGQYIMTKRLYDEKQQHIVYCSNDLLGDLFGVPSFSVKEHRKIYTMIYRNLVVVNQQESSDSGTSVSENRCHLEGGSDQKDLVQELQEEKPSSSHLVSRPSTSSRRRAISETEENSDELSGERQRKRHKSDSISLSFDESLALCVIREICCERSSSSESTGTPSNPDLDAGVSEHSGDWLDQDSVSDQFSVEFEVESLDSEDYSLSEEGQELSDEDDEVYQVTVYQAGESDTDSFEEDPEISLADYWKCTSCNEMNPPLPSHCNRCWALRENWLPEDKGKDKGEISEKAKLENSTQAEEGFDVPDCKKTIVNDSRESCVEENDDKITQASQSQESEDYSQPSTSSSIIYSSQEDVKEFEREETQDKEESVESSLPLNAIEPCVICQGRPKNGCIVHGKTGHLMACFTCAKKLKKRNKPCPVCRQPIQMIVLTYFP
HSP90 refold inh – HSP90 refolding inhibition in rabbit reticulocyte lysate; luciferase refolding luminescence, 3 h; inhibition, % at 5.6 µM; 290,000 tested, 0.91% active; AID 1789;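 active = inhibition above the screen-wide mean plus 3 SD, computed separately per campaign, cut at about 16% in these data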;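 note: 0% = DMSO wells and 100% = 60 µM geldanamycin wells; inhibitors lower the luminescence because luciferase stays unfolded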
KKLEB cytotox – reduces viability of KKLEB cystic fibrosis airway cells | 360,000 tested, 0.36% active | activity change (cytotoxicity), % at 5 µM | KKLEB CF airway cells viability, ATPlite luminescence, overnight; stronger effect = lower value; cells stimulated with P. aeruginosa culture filtrate;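 active = corrected activity change at or below -50% at 5 µM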
Peg3 promoter – reduces Peg3 promoter-driven luciferase expression in HeLa; HeLa PEG-Prom luciferase reporter, luminescence, overnight; inhibition, % at 20 µM; 360,000 tested, 1.7% active;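 active = inhibition of at least 50% at 20 µM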
An asterisk follows results filed as active; ? = inconclusive; . = not tested or not shown; ! = not active in a repeat.

SMILES	CF NFkB block	LGR2 inh	Mdm2-MdmX inh	HSP90 refold inh	KKLEB cytotox	Peg3 promoter
Cc1ccccc1-c1ccc(CN2C(C(C)C)C(=O)N(Cc3cn(CCC4OCCO4)nn3)CCS2(=O)=O)cc1 (configuration not stated)	16	20	.	.	-4	21
CN(C)CCCn1c(SCC(=O)N2c3ccccc3Sc3ccccc32)nc2ccccc2c1=O	41	-10	.	6	-31	107*
OCC1OC(n2ccc3c2ncn2ncnc32)C(O)C1O (configuration not stated)	68*	-18	.	.	-57*	35
O=C(C1CCC1)N1CC2(C1)[C@H](c1ccccc1)[C@@H](CO)N2Cc1ccccc1F	.	-7	.	.	.	.
CC(=NNC(=S)Nc1cccc(Cl)c1)c1ccccn1	12	-107	.	.	-14	93*
O=C1N[C@H](c2ccccc2)COCn2nncc2CC[C@H]1Cc1ccccc1	.	0	.	.	.	.
CCC(=O)Nc1ccc2c(c1)C(=O)N(C)C[C@@H](OC)[C@@H](C)CN(Cc1cncnc1)[C@@H](C)CO2	.	9	.	.	.	.
COc1cc(NC(=O)c2ccc([N+](=O)[O-])o2)ccc1NC(=O)c1ccco1	10	-2	41	3	-15	57*
C[C@H](O)C(=O)C1=Nc2c(nc(N)[nH]c2=O)NC1	12	2	-8	.	-95*	2
O=[N+]([O-])c1cc([N+](=O)[O-])c2cccnc2c1Oc1ccccc1O	16	9	.	3	-11	51*
CC(C)[C@H](N)C(=O)N[C@H]1CCC2C3CC=C4C[C@@H](O)CC[C@]4(C)C3CC[C@@]21C (some centres not stated)	8	-3	.	.	-72*	92*
C=C(C)COc1ccc2c(CC)cc(=O)oc2c1	-9	-6	-20	-1	10	-40
COc1ccc(/C=C2\CN(Cc3ccccc3)C/C(=C\c3ccc(OC)cc3)C2=O)cc1	-4	18	.	2	-16	47
O=C(O)/C=C/C(=O)Nc1ccc(Oc2ccccc2)cc1	4	-4	-13	4	2	6
O/N=C\c1ccc(-c2ccccc2)o1	5	-20	13	-5	3	-207
CC(=O)N(CN1C(=O)CCC1=O)c1ccc(Cl)c(Cl)c1	-12	-51	-6	-3	15	51*
Cc1ccc(C)c(NC(=O)C(Sc2ncnc3ccccc23)c2ccccc2)c1 (configuration not stated)	9	.	28	1	-21	59*
COc1ccc2c3c([nH]c2c1)[C@H](CO)N(C(=O)c1ccc(F)cc1)CC31CN(C)C1	.	-16	.	.	.	.
OCCN(CCO)c1cc2c3ccccc3ccc2c2ccccc12	-14	85*	.	.	-8	-12
O=c1[nH]c(=O)n(Cc2ccccc2)c2nc(-c3ccc(Oc4ccc(F)cc4)c([N+](=O)[O-])c3)n(CCO)c12	-22	7	25	4	-3	63*
COCC(=O)N1C[C@@H](C)[C@@H](OC)CN(C)C(=O)c2ccc(NC(=O)NC(C)C)cc2OC[C@H]1C	.	12	.	.	.	.
O=S(=O)(Nc1nc2ccccc2nc1N1CCc2ccccc2C1)c1ccc(Br)cc1	-40	-22	.	17*	-8	-30
C[C@@H]1CCCCO[C@@H](CN(C)C(=O)c2ccncc2)[C@@H](C)CN([C@H](C)CO)C(=O)c2cc(NS(C)(=O)=O)ccc2O1	.	1	.	.	.	.
C[C@H](NC(=O)c1ncn2c1c(=O)[nH]c1ccc(Br)cc12)c1ccccc1	2	-17	.	.	-3	100*
COc1ccccc1-c1cc(C(=O)Nc2cc(C)n(Cc3ccc(Cl)cc3)n2)no1	60*	16	37	-2	-76*	12
SMILES	CF NFkB block	LGR2 inh	Mdm2-MdmX inh	HSP90 refold inh	KKLEB cytotox	Peg3 promoter
O=C(O)c1cccc(-c2noc(-c3cccc(Cl)c3)n2)c1	-5	84*	34	.	-3	54*
COc1ccc(-c2[nH]n(-c3ccc([N+](=O)[O-])cc3)c(=O)c2C=NCc2ccncc2)cc1	-14	-9	30	-6	-15	13
CN1CCN(C(=O)c2ccc(COc3ccc(Cl)cc3Cl)cc2)CC1	-3	3	16	-5	-6	-34
COc1ccc(-c2coc3c(C(=O)Nc4cc(OC)c(OC)c(OC)c4)cccc23)c(C)c1	24	58*	.	.	-38	34
C[C@H](CO)N1C[C@H](C)[C@@H](CN(C)S(=O)(=O)c2cn(C)cn2)Oc2ccc(NC(=O)NC3CCCCC3)cc2CC1=O	.	-32	.	.	.	.
OC1CCC(Nc2ccn3nc(-c4cccc(OCc5ccccc5)c4)cc3n2)CC1 (configuration not stated)	-12	52*	.	.	0	6
OCc1cccc(-c2cnc3c(Nc4cccc(OC(F)(F)C(F)F)c4)nccn23)c1	7	66*	.	.	-13	-210
CO[C@H]1CN(C)C(=O)c2cc(NS(C)(=O)=O)ccc2OC[C@H](C)N(C(=O)C2CCCCC2)C[C@H]1C	.	22	.	.	.	.
CNc1ccc(Br)cc(C(=O)/C=C/c2ccc(Cl)cc2Cl)c1=O	10	14	10	-3	-3	62*
COC(=O)/C=C\C(C#N)(C#N)N=Cc1ccc(OC)cc1	9	-22	.	.	-13	105*
COc1ccc(-c2cc(-c3ccc(C)cc3)nc(SCc3nnc(-c4ccccc4)o3)c2C#N)cc1OC	46	-8	-16	-3	-70*	38
COc1ccc(/C=C/c2c(-c3ccc(OC)cc3)oc3ccc(-c4ccc(OC)cc4)cc23)cc1	-3	2	-3	-3	-2	21
N#CC(C#N)=NNc1ccc([N+](=O)[O-])cc1	57*	28	26	-1	-26	-41
C[C@H](CO)N1C[C@H](C)[C@@H](CN(C)C(=O)Nc2ccc(F)cc2)Oc2cc(-c3ccc(F)cc3)ccc2S1(=O)=O	.	3	.	.	.	.
Cc1ccc(S(=O)(=O)Nc2ccc3c(c2)C(=O)N([C@H](C)CO)C[C@@H](C)[C@H](CN(C)C(=O)NC2CCCCC2)OCCCC[C@@H](C)O3)cc1	.	12	.	.	.	.
Cc1ccc(-n2cc(CNCCc3ncc(C)[nH]3)c(-c3ccc(F)cc3)n2)cc1	6	-21	35	-4	-10	57*
CC(=O)OCCNc1cc(Sc2nc3ccccc3[nH]2)c2nonc2c1[N+](=O)[O-]	63*	?	.	-2	-16	113*
CSc1nc(NCCN(C)C)c2sc3nc(-c4ccco4)c4c(c3c2n1)CCC4	4	.	.	.	3	106*
O=[N+]([O-])c1cc(-c2csc(NCCc3nc4cc(Cl)c(Cl)cc4n3CCCO)n2)ccc1Cl	-16	-20	8	.	-22	92*
NCc1ccc(S(N)(=O)=O)cc1	4	5	5	1	-51*	8
Cc1cc(N2CCN(C)CC2)nc2ccc(NC(=S)NCCN3CCc4ccccc4C3)cc12	12	-15	23	1	-6	61*
COc1ccc(C(=O)CC(Sc2ccccc2N)c2ccc(OC)cc2)cc1 (configuration not stated)	13	68*	.	.	-20	-186
